# Test results taken from PubChem BioAssay (Tox21).
# Several values for one entry are separate records, joined by “and”; a condition that tells them apart may be missing. Equal entries are not always repeated. Results filed as inconclusive are left out. Where a call stands in place of a potency, no number is given. Some compounds were tested as several samples or in several runs, with calls that do not always agree. Activity calls are given as the source filed them. Unless noted, the call rests on the fitted dose curve; in most records, active means well fitted curve in the direction sought with a large enough effect in the repeat runs; inconclusive means weak or mixed curves; inactive means no such curve, though single readings can be large; an effect the other way counts as inactive or inconclusive.
# Assays:
# [1] = qHTS assay to identify small molecule that activate the aryl hydrocarbon receptor (AhR) signaling pathway - cell viability counter screen (AID 743086);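 further: HepG2 liver cells carrying the AhR DRE luciferase reporter; series mostly up to about 70 µM; nearly all actives have a fitted effect of over 45% in size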
# Procedure, shortened: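 HepG2-AhR-luc (HG2L7.5c1) cells, 4000/well, were preincubated 5 h at 37C, exposed to compound in qHTS format for 24 hr at 37C, then given CellTiter-Fluor for 30 min; viability was read as fluorescence in the reporter wells.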
# [2] = biological target: Peroxisome proliferator-activated receptor gamma (Homo sapiens) (UniProt P37231); experiment: qHTS assay to identify small molecule agonists of the peroxisome proliferator-activated receptor gamma (PPARg) signaling pathway (AID 743094; active means well fitted activation curve with a large enough effect in the signal ratio in the repeat runs, not every such curve was filed as active; the % refers to the signal ratio)
# Chain of Peroxisome proliferator-activated receptor gamma (Homo sapiens) (P37231 whole entry, looked up): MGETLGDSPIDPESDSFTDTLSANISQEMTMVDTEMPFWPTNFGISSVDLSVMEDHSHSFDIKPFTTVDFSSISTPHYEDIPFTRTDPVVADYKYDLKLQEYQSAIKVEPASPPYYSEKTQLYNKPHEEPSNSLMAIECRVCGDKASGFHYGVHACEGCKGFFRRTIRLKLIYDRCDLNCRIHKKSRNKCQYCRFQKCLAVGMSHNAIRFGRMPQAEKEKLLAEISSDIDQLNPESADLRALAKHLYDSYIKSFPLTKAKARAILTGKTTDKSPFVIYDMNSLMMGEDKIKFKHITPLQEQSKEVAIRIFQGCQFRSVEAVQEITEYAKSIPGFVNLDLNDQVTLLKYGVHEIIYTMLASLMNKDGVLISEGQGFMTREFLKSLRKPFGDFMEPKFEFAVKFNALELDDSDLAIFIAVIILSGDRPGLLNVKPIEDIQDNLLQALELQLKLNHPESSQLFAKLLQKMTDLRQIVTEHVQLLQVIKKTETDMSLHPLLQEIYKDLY
# Procedure, shortened: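 Agonist activity was taken from a beta-lactamase reporter (FRET substrate, 1 h at room temperature) in HEK293H cells carrying a PPARg UAS-bla construct. Compounds in DMSO were incubated 17 h at 37C after a 5 h cell pre-incubation.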
# [3] = biological target: Peroxisome proliferator-activated receptor gamma (Homo sapiens) (UniProt P37231); experiment: qHTS assay to identify small molecule antagonists of the peroxisome proliferator-activated receptor gamma (PPARg) signaling pathway (AID 743191; calls by dose curve; further: series mostly up to about 63 µM; nearly all actives have a fitted effect of over 30% in size)
# Procedure, shortened: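 GeneBLAzer PPARg UAS-bla HEK293H cells carrying a UAS-driven beta-lactamase reporter were plated at 3000 cells/well, preincubated 5 h at 37C, then given compound for 17 h at 37C; LiveBLAzer B/G FRET substrate was read after 1 h at room temperature.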
# [4] = qHTS assay to identify small molecule antagonists of the peroxisome proliferator-activated receptor gamma (PPARg) signaling pathway - cell viability counter screen (AID 743194); further: nearly all actives have a fitted effect of over 55% in size
# Procedure, shortened: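 PPARg-UAS-bla HEK293H cells were plated, rested 5 h at 37 C, then treated with compounds plus rosiglitazone (50 nM final) for 17 h at 37 C; viability was then read by CellTiter-Glo luminescence after 30 min at room temperature.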
# [5] = qHTS assay for small molecule agonists of the antioxidant response element (ARE) signaling pathway (AID 743202; active means well fitted activation curve with a large enough effect in the signal ratio in the repeat runs, not every such curve was filed as active; the % refers to the signal ratio; further: potency means the concentration at half of the fitted maximal effect)
# Procedure, shortened: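 Steps: seed ARE-bla HepG2 cells (2,000/well); incubate 5 h at 37 C; add compounds by pin tool; incubate 16 h at 37 C; add FRET substrate; read fluorescence after 2 h at RT.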
# [6] = qHTS assay for small molecule agonists of the antioxidant response element (ARE) signaling pathway - cell viability counter screen (AID 743203; calls by dose curve; further: nearly all actives have a fitted effect of over 55% in size)
# Procedure, shortened: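 Viability counter screen: CellTiter-Glo luminescence, read after 30 min at room temperature, in ARE-bla HepG2 wells. Compound exposure lasted 16 h at 37C/5% CO2, following a 5 h pre-incubation of the cells after plating.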
# [7] = qHTS assay for small molecule activators of the heat shock response signaling pathway - cell viability counter screen (AID 743209); further: nearly all actives have a fitted effect of over 50% in size
# Procedure, shortened: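 Cytotoxicity counter screen run in the same wells as the heat-shock bla reporter assay: HeLa HSE-bla cells, 5 h compound exposure at 37 C, viability read by CellTiter-Glo luminescence.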
# [8] = qHTS assay for small molecule activators of the heat shock response signaling pathway (AID 743210; active means well fitted activation curve with a large enough effect in the signal ratio in the repeat runs, with a control signal flat, not every such curve was filed as active; the % refers to the signal ratio;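 further: HeLa cells with beta-lactamase reporter driven by heat shock elements; series mostly up to about 63 µM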)
# Procedure, shortened: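 Activation of heat shock element-controlled beta-lactamase expression is measured in HeLa cells by LiveBLAzer FRET fluorescence, with compound exposure lasting 5 h at 37 C and substrate loading 2.5 h at room temperature.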
# [9] = qHTS assay to identify small molecule agonists of the peroxisome proliferator-activated receptor delta (PPARd) signaling pathway - cell viability counter screen (AID 743211); further: nearly all actives have a fitted effect of over 55% in size
# Procedure, shortened: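 PPARd-bla HEK293H cells (UAS-beta-lactamase reporter) were treated with compounds for 17 h at 37 C. Viability was then read in the same wells by CellTiter-Glo luminescence after 30 min at room temperature.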
# [10] = qHTS assay to identify small molecule antagonists of the peroxisome proliferator-activated receptor delta (PPARd) signaling pathway - cell viability counter screen (AID 743213); further: nearly all actives have a fitted effect of over 50% in size
# Procedure, shortened: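 PPARd-bla HEK293H cells (3000/well) got compound plus 300 nM L165041 agonist for 17 h at 37 C. Viability in the same wells came from CellTiter-Glo luminescence after 30 min at room temperature.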
# [11] = biological target: Bile acid receptor (Homo sapiens) (UniProt Q96RI1); experiment: qHTS assay to identify small molecule antagonists of the farnesoid-X-receptor (FXR) signaling pathway (AID 743217; active means well fitted inhibition curve with a large enough effect in the signal ratio in the repeat runs, not every such curve was filed as active; the % refers to the signal ratio)
# Chain of Bile acid receptor (Homo sapiens) (Q96RI1 whole entry, looked up): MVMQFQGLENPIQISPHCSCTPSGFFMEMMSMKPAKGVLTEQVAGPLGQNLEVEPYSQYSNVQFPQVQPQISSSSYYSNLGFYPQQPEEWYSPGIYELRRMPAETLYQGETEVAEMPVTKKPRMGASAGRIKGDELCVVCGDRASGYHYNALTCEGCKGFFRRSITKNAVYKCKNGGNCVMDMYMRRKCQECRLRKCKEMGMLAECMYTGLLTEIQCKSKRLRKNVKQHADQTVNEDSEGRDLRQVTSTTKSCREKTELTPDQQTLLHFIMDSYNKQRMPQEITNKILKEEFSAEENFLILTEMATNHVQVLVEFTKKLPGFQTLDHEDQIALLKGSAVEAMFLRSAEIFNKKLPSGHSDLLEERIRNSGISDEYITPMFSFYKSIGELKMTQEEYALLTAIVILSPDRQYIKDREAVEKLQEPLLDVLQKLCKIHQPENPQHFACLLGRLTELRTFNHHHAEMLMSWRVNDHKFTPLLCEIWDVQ
# Procedure, shortened: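 Antagonist mode: chenodeoxycholic acid at 50 uM final stimulates a UAS-driven beta-lactamase reporter in HEK 293T FXR-bla cells during 16 h, 37C compound exposure. Read-out is FRET substrate fluorescence after 2 h at room temperature.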
# [12] = qHTS assay to identify small molecule agonists of the farnesoid-X-receptor (FXR) signaling pathway - cell viability counter screen (AID 743218); further: nearly all actives have a fitted effect of over 45% in size
# Procedure, shortened: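 Viability counter screen in the same wells: CellTiter-Glo luminescence, 30 min room-temperature incubation, measured after the beta-lactamase read. Cells were GeneBLAzer FXR-UAS-bla HEK 293T, compound-treated 16 h at 37C.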
# [13] = biological target: Bile acid receptor (Homo sapiens) (UniProt Q96RI1); experiment: qHTS assay to identify small molecule agonists of the farnesoid-X-receptor (FXR) signaling pathway (AID 743220; active means well fitted activation curve with a large enough effect in the signal ratio in the repeat runs, not every such curve was filed as active; the % refers to the signal ratio)
# Procedure, shortened: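 FXR-UAS-bla HEK 293T cells carrying a UAS-driven beta-lactamase reporter were plated for 5 h at 37C/5% CO2, then exposed to DMSO-dissolved Tox21 10K compounds for 16 h at 37C. A LiveBLAzer B/G FRET substrate was loaded for 2 h at room temperature before fluorescence reading.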
# [14] = qHTS assay to identify small molecule antagonists of the farnesoid-X-receptor (FXR) signaling pathway - cell viability counter screen (AID 743221; active means well fitted cell-killing curve with a large enough effect in the repeat runs, not every such curve was filed as active; further: nearly all actives have a fitted effect of over 50% in size)
# Procedure, shortened: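 FXR-UAS-bla HEK 293T cells were treated with test compounds plus chenodeoxycholic acid (50 uM final) for 16 h at 37 C. Cell viability in the same wells was then read as CellTiter-Glo luminescence after 30 min at room temperature.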
# [15] = biological target: Vitamin D3 receptor (Homo sapiens) (UniProt P11473); experiment: qHTS assay to identify small molecule agonists of the vitamin D receptor (VDR) signaling pathway (AID 743222; calls by dose curve)
# Chain of Vitamin D3 receptor (Homo sapiens) (P11473 whole entry, looked up): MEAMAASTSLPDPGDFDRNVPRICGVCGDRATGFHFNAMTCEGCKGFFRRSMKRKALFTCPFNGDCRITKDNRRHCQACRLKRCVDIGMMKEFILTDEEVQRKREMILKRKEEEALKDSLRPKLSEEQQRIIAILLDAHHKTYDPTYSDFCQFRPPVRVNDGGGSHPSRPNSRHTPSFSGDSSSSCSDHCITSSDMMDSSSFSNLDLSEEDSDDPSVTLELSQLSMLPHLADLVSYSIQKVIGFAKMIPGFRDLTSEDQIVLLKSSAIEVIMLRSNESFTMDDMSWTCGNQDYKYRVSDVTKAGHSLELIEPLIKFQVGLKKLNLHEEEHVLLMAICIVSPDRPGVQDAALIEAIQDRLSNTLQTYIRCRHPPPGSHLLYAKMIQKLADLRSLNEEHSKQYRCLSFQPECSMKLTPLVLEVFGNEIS
# Procedure, shortened: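 Agonist mode, beta-lactamase reporter: fluorescence from LiveBLAzer B/G FRET substrate (2 h, room temperature) read after 16 h compound treatment at 37 C of VDR-bla cells, which were pre-incubated 4 h after seeding.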
# [16] = biological target: Vitamin D3 receptor (Homo sapiens) (UniProt P11473); experiment: qHTS assay to identify small molecule antagonists of the vitamin D receptor (VDR) signaling pathway (AID 743223; active means well fitted inhibition curve with a large enough effect in the signal ratio in the repeat runs, not every such curve was filed as active; the % refers to the signal ratio)
# Procedure, shortened: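 VDR-bla cells were plated, incubated 4 h at 37C, then given compound and 1alpha,25-dihydroxyvitamin D3 (3 nM final). After 16 h at 37C, LiveBLAzer B/G FRET substrate was added for 2 h at room temperature and fluorescence read.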
# [17] = qHTS assay to identify small molecule agonists of the vitamin D receptor (VDR) signaling pathway - cell viability counter screen (AID 743224); further: series mostly up to about 63 µM; nearly all actives have a fitted effect of over 50% in size
# Procedure, shortened: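 Counter screen run in the same wells as the VDR-bla reporter assay: CellTiter-Glo luminescence, 30 min at room temperature, after 16 h compound treatment at 37C of cells pre-plated for 4 h.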
# [18] = qHTS assay to identify small molecule antagonists of the vitamin D receptor (VDR) signaling pathway - cell viability counter screen (AID 743225); further: nearly all actives have a fitted effect of over 50% in size
# Procedure, shortened: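 VDR-bla HEK 293T cells, 4 h pre-incubation at 37C, then compound plus 1-alpha,25-dihydroxyvitamin D3 (3 nM final) for 16 h. After the beta-lactamase FRET read, CellTiter-Glo was added to the same wells; luminescence after 30 min at room temperature.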
# [19] = biological target: Peroxisome proliferator-activated receptor delta (Homo sapiens) (UniProt Q03181); experiment: qHTS assay to identify small molecule agonists of the peroxisome proliferator-activated receptor delta (PPARd) signaling pathway (AID 743212; calls by dose curve)
# Chain of Peroxisome proliferator-activated receptor delta (Homo sapiens) (Q03181 whole entry, looked up): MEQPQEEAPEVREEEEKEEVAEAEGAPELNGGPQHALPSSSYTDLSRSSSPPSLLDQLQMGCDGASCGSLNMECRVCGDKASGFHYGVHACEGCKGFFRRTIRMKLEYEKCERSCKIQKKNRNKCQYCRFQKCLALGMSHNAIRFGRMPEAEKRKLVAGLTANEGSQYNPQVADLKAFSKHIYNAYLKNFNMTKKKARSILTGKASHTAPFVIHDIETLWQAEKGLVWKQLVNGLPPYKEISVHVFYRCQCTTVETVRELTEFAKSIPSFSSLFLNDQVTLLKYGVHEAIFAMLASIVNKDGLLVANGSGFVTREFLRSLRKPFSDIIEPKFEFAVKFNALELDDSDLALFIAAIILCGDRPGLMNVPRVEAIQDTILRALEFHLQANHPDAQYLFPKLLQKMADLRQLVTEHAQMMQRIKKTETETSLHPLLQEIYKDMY
# Procedure, shortened: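 Cells expressing a UAS-driven beta-lactamase reporter (PPARd-bla HEK293H) were given test compounds after a 5 h settle and kept at 37 C. Reporter activity was then measured as FRET fluorescence using LiveBLAzer B/G substrate.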
# [20] = biological target: Peroxisome proliferator-activated receptor delta (Homo sapiens) (UniProt Q03181); experiment: qHTS assay to identify small molecule antagonists of the peroxisome proliferator-activated receptor delta (PPARd) signaling pathway (AID 743215; active means well fitted inhibition curve with a large enough effect in the signal ratio in the repeat runs, not every such curve was filed as active; the % refers to the signal ratio;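 further: cells stimulated with agonist L165041 at 300 nM final during compound exposure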; further: potency means the concentration at half of the fitted maximal effect)
# Procedure, shortened: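 Agonist L165041 (300 nM final) added with compound to PPARd-bla HEK293H UAS-bla reporter cells; 17 h incubation at 37 C. Read-out: LiveBLAzer FRET substrate, 2 h at room temperature, fluorescence intensity.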
Structure (SMILES),outcome [1],outcome [2],Potency [3],outcome [4],Potency [5],outcome [6],outcome [7],outcome [8],outcome [9],outcome [10],outcome [11],outcome [12],outcome [13],outcome [14],outcome [15],outcome [16],outcome [17],outcome [18],outcome [19],Potency [20]
CN(C)N=O,inactive,inactive,inactive,inactive,inactive,inactive,inactive,inactive,inactive,inactive,inactive,inactive,inactive,inactive,inactive,inactive,inactive,inactive,–,–
COC(=O)NS(=O)(=O)c1ccc(N)cc1,inactive,inactive,inactive,inactive,inactive,inactive,inactive,–,inactive,inactive,–,–,–,inactive,inactive,inactive,inactive,–,inactive,inactive
O=[N+]([O-])c1ccccc1,inactive,inactive,inactive,inactive,inactive,inactive,–,–,inactive,inactive,–,inactive,–,inactive,–,–,inactive,inactive,inactive,inactive
CC(C)C1(C)N=C(c2nc3ccccc3cc2C(=O)O)NC1=O (stereo not drawn),–,inactive,inactive,inactive,inactive,inactive,inactive,inactive,inactive,inactive,inactive,inactive,inactive,inactive,inactive,inactive,inactive,–,inactive,inactive
Cc1ccc(N)cc1N,–,inactive,inactive,inactive,inactive,inactive,inactive,inactive,inactive,inactive,inactive,inactive,inactive,inactive,inactive,inactive,inactive,–,inactive,inactive
CC1OC(C)OC(C)O1 (stereo not drawn),inactive,inactive,inactive,inactive,inactive,inactive,–,–,inactive,inactive,inactive,inactive,inactive,inactive,–,–,inactive,inactive,inactive,inactive
CCC(C)(CC)c1cc(NC(=O)c2c(OC)cccc2OC)on1,inactive,inactive,–,inactive,–,inactive,inactive,inactive,inactive,inactive,–,inactive,–,inactive,inactive,inactive,inactive,–,inactive,55.1 µM (active) and inactive
CC(C)(C)OOC(C)(C)C,inactive,inactive,–,inactive,inactive,inactive,–,inactive,inactive,inactive,inactive,–,inactive,inactive,–,–,inactive,inactive,inactive,inactive
O=C1CCCN1,inactive,inactive,inactive,inactive,inactive,inactive,–,–,inactive,inactive,inactive,–,inactive,inactive,–,–,inactive,inactive,inactive,inactive
c1ccc2c(c1)oc1ccccc12,inactive,–,–,inactive,inactive,inactive,–,–,inactive,inactive,–,inactive,–,inactive,inactive,inactive,inactive,–,inactive,inactive
CC(C)(Cl)Cl,inactive,inactive,inactive,inactive,–,inactive,inactive,–,inactive,inactive,–,inactive,–,inactive,inactive,inactive,inactive,inactive,inactive,inactive
CCCCOC(=O)c1ccccc1C(=O)OCCCC,inactive,inactive,inactive,inactive,inactive,inactive,–,–,inactive,inactive,–,–,–,inactive,inactive,inactive,inactive,inactive,–,–
C[C@]12CC[C@H]3[C@@H](CC[C@@]45O[C@@H]4C(O)=C(C#N)C[C@]35C)[C@@H]1CC[C@@H]2O,inactive,–,–,inactive,30.6 µM (active) and 23.7 µM (active),inactive,inactive,–,inactive,inactive,–,inactive,–,inactive,inactive,–,inactive,–,inactive,inactive
CCN(CC)CCO,inactive,inactive,inactive,inactive,inactive,inactive,–,inactive,inactive,inactive,–,–,–,inactive,–,–,inactive,–,inactive,inactive
CC(Br)C(=O)O (stereo not drawn),inactive,inactive,inactive,inactive,inactive,inactive,–,–,inactive,inactive,–,–,–,inactive,inactive,inactive,inactive,–,inactive,inactive
Oc1ccccc1Cl,inactive,inactive,inactive,inactive,inactive,inactive,–,–,inactive,inactive,–,–,–,inactive,inactive,inactive,inactive,inactive,inactive,inactive
c1ccc2c(c1)Oc1ccccc1O2,inactive,–,–,inactive,inactive,inactive,inactive,inactive,inactive,inactive,inactive,inactive,inactive,inactive,inactive,–,inactive,–,–,–
OCCN(CCO)CCO,inactive,–,–,inactive,inactive,inactive,–,–,inactive,inactive,–,inactive,–,inactive,–,–,inactive,inactive,–,–
O=c1[nH]c2ccccc2c(=O)o1,inactive,inactive,–,inactive,inactive,inactive,–,inactive,inactive,inactive,inactive,inactive,inactive,inactive,inactive,inactive,inactive,inactive,inactive,inactive
